Sfp inh: qHTS Assay for Inhibitors of Bacillus subtilis Sfp phosphopantetheinyl transferase (PPTase); Potency, µM, actives largely listed as inhibitors; 4'-phosphopantetheinyl transferase ffp (Bacillus subtilis), Q9F4F7; 310,000 tested, 3.5% active; Biochemical Sfp PPTase activity, qHTS; AID 1490, 2009;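 note: the enzyme is Sfp with the accession as filed and its product quenches rhodamine fluorescence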
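With Hepes-Na pH 7.6 buffer containing 10 mM MgCl2, Sfp (15 nM) modified BHQ-2-YbbR (12.5 uM) using rhodamine-CoA (5 uM). Two reads 30 minutes apart at 525/598 nm yielded each well's rate.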
VDR inhibitor: Inhibitors of the vitamin D receptor (VDR): qHTS. Vitamin D3 receptor (Homo sapiens), P11473. VDR-SRC2-3 peptide fluorescence polarization, 2 h. Potency, µM, most hits filed as inhibitors. 400,000 tested, 0.93% active. AID 504847, 2011
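After 23 nl compound addition and a short centrifugation, plates sat for 2 hours at ambient temperature; polarization of fluorescence then indicated loss of VDR binding to peptide SRC2-3.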
Tau fluor counter: Counterscreen qHTS for Inhibitors of Tau Fibril Formation, Fluorescence Polarization. tau K18 P301L Alexa594 fluorescence, heparin fibrillization. Potency, µM (series often up to 57.7 µM). AID 1463, 2008. 280,000 tested, 0.93% active; note: nearly all actives have a fitted effect of over 55% in size
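Human K18 P301L tau (15 uM unlabeled plus 0.24 uM Alexa 594-labeled, final) in 100 mM sodium acetate pH 7 was mixed with compound and 20 uM heparin and incubated 6 hr at 37 C.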
Tau ThT inhib: qHTS for Inhibitors of Tau Fibril Formation, Thioflavin T Binding; recombinant tau K18 P301L (four-repeat tau fragment), heparin-induced fibrillization, ThT fluorescence; Potency, µM (series often up to 57.4 µM), usual class: inhibitors; 270,000 tested, 2.1% active; Microtubule-associated protein tau (Homo sapiens), P10636; note: nearly all actives have a fitted effect of over 55% in size
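Tau K18 P301L fragment (15 uM unlabeled plus 0.24 uM Alexa 594-labeled) in 100 mM sodium acetate pH 7 with compound, fibrillization induced by 20 uM heparin for 6 hr at 37 C. Thioflavin T (30 uM) added, fluorescence read after 1 hr (ex 450, em 510 nm).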
PLK1 PBD inh: qHTS for Inhibitors of PLK1-PDB (polo-like kinase 1 - polo-box domain): Primary Screen | Plk1 PBD binding of FITC phosphopeptide, fluorescence polarization | Potency, µM, actives largely listed as inhibitors | 360,000 tested, 2.8% active | AID 720504, 2013; note: series mostly up to about 57 µM; nearly all actives have a fitted effect of over 65% in size
Target sequence (P53350 whole entry, looked up, the tested form may be a part): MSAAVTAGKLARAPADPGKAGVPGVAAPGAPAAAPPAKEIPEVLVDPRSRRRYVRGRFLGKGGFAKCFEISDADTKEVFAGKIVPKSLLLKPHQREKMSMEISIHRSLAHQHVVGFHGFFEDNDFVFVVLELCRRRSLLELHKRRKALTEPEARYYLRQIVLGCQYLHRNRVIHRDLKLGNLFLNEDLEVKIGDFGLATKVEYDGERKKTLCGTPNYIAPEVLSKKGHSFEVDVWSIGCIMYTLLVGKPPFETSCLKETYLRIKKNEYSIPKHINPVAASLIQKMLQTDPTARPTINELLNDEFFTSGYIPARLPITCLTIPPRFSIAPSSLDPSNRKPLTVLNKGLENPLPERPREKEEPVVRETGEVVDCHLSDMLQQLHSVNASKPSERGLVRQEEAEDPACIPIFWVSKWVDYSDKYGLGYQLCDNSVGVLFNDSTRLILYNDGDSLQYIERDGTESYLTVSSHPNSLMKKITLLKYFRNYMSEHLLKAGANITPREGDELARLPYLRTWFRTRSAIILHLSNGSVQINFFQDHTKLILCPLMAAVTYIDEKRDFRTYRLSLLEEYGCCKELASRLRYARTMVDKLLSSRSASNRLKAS
Tau fibril FP: qHTS for Inhibitors of Tau Fibril Formation, Fluorescence Polarization. Microtubule-associated protein tau (Homo sapiens), P10636. K18 P301L tau heparin fibrillization, Alexa594 FP, 6 h. Potency, µM (titrated, usually from 57.7 µM), usual class: inhibitors. 280,000 tested, 0.39% active; note: nearly all actives have a fitted effect of over 55% in size
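Quantitative HTS format: compounds meet 15 uM recombinant K18 P301L tau and Alexa 594-tau tracer in 100 mM sodium acetate pH 7; 20 uM heparin triggers fibrillization at 37 C over 6 hr; FP gives the signal.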
Numbers stand for hits; n = inactive; u = inconclusive; x = no result shown; [ ] = remark or other dose. Sampled rows, rich in hits. Any-hit rate of the full collection: about 6%. Calls come from the whole dose curve; as a rule, active = well fitted curve in the direction sought with a large enough effect; inconclusive = small, poorly fitted or top-dose-only effect, or another doubt; inactive = no such curve, though single readings can be large; an effect the other way counts as inactive or inconclusive.

SMILES	Sfp inh	VDR inhibitor	Tau fluor counter	Tau ThT inhib	PLK1 PBD inh	Tau fibril FP
CN1C=CC=C/C1=C1\SC(=S)N(C2CCCCC2)C1=O	n	n	n	u	n	n
Cn1nc(C(=O)OCC(=O)Nc2cc(Cl)ccc2C#N)c2ccccc2c1=O	x	n	x	x	n	x
COc1ccc(NS(=O)(=O)c2ccc(C)cc2)c([N+](=O)[O-])c1	n	u	n	n	27µM	n
NC(=O)c1cccc(-c2cc(Nc3ccc(OC(F)(F)F)cc3)ncn2)c1	n	n	u	u	n	28.2µM
Cc1oc2c(c1C(=O)N1CCC(C)CC1)C(=O)c1ccccc1C2=O	n	n	n	n	n	n
COc1ccc(N(CC(=O)N2CCOCC2)S(C)(=O)=O)c(OC)c1	n	u	x	x	21µM	x
CCCN(CC(=O)Nc1ccccc1C)C(=O)COc1c(C)cccc1C	x	n	x	x	n	x
Cc1[nH]n(C2=NCCS2)c(=O)c1N=Nc1cccc(C(F)(F)F)c1	n	n	n	13µM	n	n
Clc1ccc(-n2nnnc2Sc2ncnc3sccc23)cc1	x	79µM	x	x	8.4µM	x
NCc1csc(Nc2nncc3ccccc23)n1	x	x	x	x	n	x
C=CC1C(N2CCOCC2)C(C)(C)S1(=O)=O (stereo not drawn)	n	n	n	n	9.47µM	n
CN1CCc2c(sc(NC(=O)c3ccco3)c2C(N)=O)C1	n	n	x	x	n	x
Cc1ccc(CNC(=O)C2CC(c3cccc([N+](=O)[O-])c3)=NO2)o1 (stereo not drawn)	45µM	n	n	u	n	n
COC(=O)[C@@]1(C)[C@H]2C(=O)N(C)C(=O)[C@H]2[C@H]2CN=C(SCc3ccccc3)N21	x	n	x	x	n	x
CC(C)NC(=O)COC(=O)/C=C/c1ccco1	50µM	n	n	n	n	n
Cc1cc(C)c(S(=O)(=O)NCC2CCC(C(=O)NCCCN3CCC(C)CC3)CC2)c(C)c1 (stereo not drawn)	n	u	x	x	24µM	x
COc1ccc(N=C2NC(=O)S/C2=C\c2ccc(N(C)C)cc2)cc1	n	n	u	1.1µM	u	u
Cc1ccc(S(=O)(=O)N2C3CCCCC3O[C@H]2CC(=O)c2cccc3ccccc23)cc1 (stereo partly drawn)	x	x	x	x	n	x
Cc1ccc(-n2c(Cc3cccn3C)nnc2SCC(N)=O)cc1	n	n	n	n	n	n
Clc1ccc(OCc2nn3c(-c4ccco4)nnc3s2)c(Cl)c1	18µM	n	n	n	n	n
C/C(CCC(=O)OC[C@@H]1O[C@H](C#Cc2ccccc2)C=C[C@@H]1Oc1ccc(C)cc1)=N/O[C@@H](C)CN1CCCCc2nc(C)c(C)cc21	n	x	n[11.6 µM]	n[11.5 µM]	x	n[11.6 µM]
CCOCC(=O)Nc1nnc(Cc2ccc(OC)c(OC)c2)s1	n	n	n	n	27µM	n
COCCn1c(C)cc(C2=NNC(=Nc3ccccc3)SC2)c1C	22µM	n	n	u	n	n
CCCc1cc(-c2nc(-c3ccc(Cl)cc3)cs2)ccn1	39.8µM	n	n	u	n	n
CCCSc1oc(-c2cccs2)nc1S(=O)(=O)c1ccc(Cl)cc1	x	n	n	n	x	n
SMILES	Sfp inh	VDR inhibitor	Tau fluor counter	Tau ThT inhib	PLK1 PBD inh	Tau fibril FP
CCN(Cc1ccccc1)C(=O)c1cc2ccc3cccnc3c2[nH]1	x	n	n	u	x	n
O=C(/C=C/c1c[nH]c2ccccc12)c1cccc2ccccc12	u	n	6.31µM[quencher]	u	n	u
Cn1c2ccc(F)cc2c2ncn(Cc3ccco3)c(=O)c21	50µM	n	n	n	n	n
CC(C)c1ccc(NC(=O)c2snc3ccc(Cl)cc23)cc1	n	n	u	u	n	22µM
COc1cccc([C@@H]2Oc3ccc(OC)cc3C(=O)[C@H]2OC(=O)NCc2ccco2)c1	n	n	n	n	x	n
CC(=O)N1CCc2cc(Br)cc(S(=O)(=O)N3CCC(C(=O)Nc4ccc(C(C)C)cc4)CC3)c21	x	u	n	n	x	u
Cn1c(=O)c(C(=O)COC(=O)c2cc(-c3ccco3)nc3ccccc23)c(N)n(CC2CC2)c1=O	22µM	x	u	u	x	n
CCn1c(CSc2nc(C)cs2)nc2cc(S(=O)(=O)N(C)C)ccc21	n	n	n	n	27µM	n
CSc1sc2ccccc2[n+]1CCCS(=O)(=O)[O-]	18µM	35µM	n	u	u	n
COC(=O)c1ccccc1NC(=O)c1sc(N)nc1C	n	n	n	n	n	n
CCN1CCN(CCOCCOc2ccccc2)CC1	50µM	n	x	x	n	x
Clc1ccc(CO/N=C2\CCCc3nonc32)cc1	n	u	n	n	21µM	n
CC(=O)c1cc(-c2ccc(F)cc2)n(CC(=O)NCc2ccc(C)cc2)c1C	x	n	n	n	x	n
Cc1cccc(-c2nc(CS(=O)CC(=O)N3CCc4ccccc4C3)c(C)o2)c1 (stereo not drawn)	40µM	n	n	u	u	n
O=[N+]([O-])c1cc(-c2nc(-c3ccccc3)no2)ccc1NCc1cccnc1	x	n	n	n	x	n
Cc1ccc2nc(NCCN)c3ncc(C)n3c2c1	n	n	x	x	x	x
COc1cccc(NC(=O)CSc2ncc(S(=O)(=O)c3ccccc3)c(=O)[nH]2)c1	n	n	n	n	27µM	n
COCCN(C(=O)CSc1nc2ccccc2s1)c1c(N)n(Cc2ccccc2)c(=O)[nH]c1=O	x	79µM	x	x	u	x
CC(=O)Nc1cccc(-c2ccnc3c2CC(C)(C(=O)NCC2CC2)O3)c1 (stereo not drawn)	x	x	x	x	n	x

From PubChem BioAssay
